Results on 14 compounds are retold here after PubChem BioAssay.

Calls of active or inactive are those of the source.

The test system of assay [1] is PRMT1 (protein arginine N-methyltransferase 1). Put plainly: small molecules binding arginine methyltransferase PRMT1 – biochemical, small-molecule microarray, 635 nm fluorescence, primary screen (AID 1088).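 Note: binding of Prmt1 protein to compounds spotted on small-molecule microarray slides.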 The note with it: higher = more signal.
A short description of assay [2]: growth effects on S. cerevisiae YJM789 – YJM789 clinical isolate, OD600, 24 h, basal, primary screen (AID 1089).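 Note: growth of clinical yeast isolate S. cerevisiae YJM 789 seeded 1000 cells per well; test concentration not given here.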 The note with it: higher = more signal, called active from +8 up or from −8 down.
Assay [3] can be described thus: S. pombe growth modifiers, basal conditions – strain 972, OD600, 24 h, no modulator, primary screen (AID 1090).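 Note: basal condition with compound alone and no growth modifier present; test concentration not given here.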 The note with it: S. pombe 972 growth, higher = more signal, called active from +8 up or from −8 down.
The nature of assay [4]: budding yeast growth modifiers under rapamycin – strain BY4716, OD600, 96 h, primary screen (AID 1091). Note: test concentration not given here. The note with it: S. cerevisiae BY4716 + rapamycin, higher = more signal, called active from +8 up or from −8 down.
The target in assay [5] is Torsin-1A-interacting protein 2 (Homo sapiens) (UniProt Q8NFQ8). Put plainly: small molecules binding lysate-expressed LULL1 – cell lysate, human LULL1 lysate, 635/667 nm fluorescence, primary screen (AID 1092).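 Note: probe is lysate of COS7 cells overexpressing human LULL1; score merges per-feature 667 nm fluorescence with signal-to-noise.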 The note with it: small-molecule microarray, hLULL1 lysate binding, 635 nm fluorescence; higher = more signal.
Chain of Torsin-1A-interacting protein 2 (Homo sapiens) (Q8NFQ8 whole entry, looked up): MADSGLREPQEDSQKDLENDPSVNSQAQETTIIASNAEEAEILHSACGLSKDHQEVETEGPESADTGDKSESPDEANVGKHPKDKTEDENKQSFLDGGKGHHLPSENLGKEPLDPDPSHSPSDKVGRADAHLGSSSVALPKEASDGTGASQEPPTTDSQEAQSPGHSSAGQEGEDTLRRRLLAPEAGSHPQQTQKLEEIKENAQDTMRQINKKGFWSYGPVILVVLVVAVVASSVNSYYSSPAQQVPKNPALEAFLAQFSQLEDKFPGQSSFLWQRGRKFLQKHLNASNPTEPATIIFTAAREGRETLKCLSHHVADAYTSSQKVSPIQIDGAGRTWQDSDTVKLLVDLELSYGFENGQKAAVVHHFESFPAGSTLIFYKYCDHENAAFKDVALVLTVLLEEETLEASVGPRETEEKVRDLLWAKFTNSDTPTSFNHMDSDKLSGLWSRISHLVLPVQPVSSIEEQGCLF
The nature of assay [6]: optical density change of DRC41 E. coli – strain DRC41, OD650, 24 h, E. coli filamentation project, primary screen (AID 1093).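 Note: MC1000 strain lacking acrAB efflux and sulA so SOS filamentation is blocked; test concentration not given here.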 The note with it: E. coli DRC41 growth, higher = more signal, called active from +8 up or from −8 down.
Assay [7] can be described thus: probe aLefty2 binding to arrayed compounds – biochemical, biotinylated probe, 635/667 nm fluorescence, primary screen (AID 1094).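 Note: score merges spot fluorescence near 667 nm with spot signal-to-noise ratio.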 The note with it: small-molecule microarray, higher = more signal.
Assay [8] relates to Noggin (protein binding on small-molecule microarray). Kind of assay: small molecules binding Noggin protein – biochemical, 635/667 nm fluorescence, primary screen (AID 1095).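 Note: score merges 667 nm feature fluorescence with signal to noise over triplicate slides.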 The note with it: 635 nm fluorescence, higher = more signal.
Assay [9] deals with Neurogenic locus notch homolog protein 3 (Homo sapiens) (UniProt Q9UM47). Put plainly: small molecules binding NOTCH3 protein – biochemical, 635/667 nm fluorescence, primary screen (AID 1096). The note with it: small-molecule microarray, 635 nm fluorescence, higher = more signal.
Chain of Neurogenic locus notch homolog protein 3 (Homo sapiens) (Q9UM47 whole entry, looked up): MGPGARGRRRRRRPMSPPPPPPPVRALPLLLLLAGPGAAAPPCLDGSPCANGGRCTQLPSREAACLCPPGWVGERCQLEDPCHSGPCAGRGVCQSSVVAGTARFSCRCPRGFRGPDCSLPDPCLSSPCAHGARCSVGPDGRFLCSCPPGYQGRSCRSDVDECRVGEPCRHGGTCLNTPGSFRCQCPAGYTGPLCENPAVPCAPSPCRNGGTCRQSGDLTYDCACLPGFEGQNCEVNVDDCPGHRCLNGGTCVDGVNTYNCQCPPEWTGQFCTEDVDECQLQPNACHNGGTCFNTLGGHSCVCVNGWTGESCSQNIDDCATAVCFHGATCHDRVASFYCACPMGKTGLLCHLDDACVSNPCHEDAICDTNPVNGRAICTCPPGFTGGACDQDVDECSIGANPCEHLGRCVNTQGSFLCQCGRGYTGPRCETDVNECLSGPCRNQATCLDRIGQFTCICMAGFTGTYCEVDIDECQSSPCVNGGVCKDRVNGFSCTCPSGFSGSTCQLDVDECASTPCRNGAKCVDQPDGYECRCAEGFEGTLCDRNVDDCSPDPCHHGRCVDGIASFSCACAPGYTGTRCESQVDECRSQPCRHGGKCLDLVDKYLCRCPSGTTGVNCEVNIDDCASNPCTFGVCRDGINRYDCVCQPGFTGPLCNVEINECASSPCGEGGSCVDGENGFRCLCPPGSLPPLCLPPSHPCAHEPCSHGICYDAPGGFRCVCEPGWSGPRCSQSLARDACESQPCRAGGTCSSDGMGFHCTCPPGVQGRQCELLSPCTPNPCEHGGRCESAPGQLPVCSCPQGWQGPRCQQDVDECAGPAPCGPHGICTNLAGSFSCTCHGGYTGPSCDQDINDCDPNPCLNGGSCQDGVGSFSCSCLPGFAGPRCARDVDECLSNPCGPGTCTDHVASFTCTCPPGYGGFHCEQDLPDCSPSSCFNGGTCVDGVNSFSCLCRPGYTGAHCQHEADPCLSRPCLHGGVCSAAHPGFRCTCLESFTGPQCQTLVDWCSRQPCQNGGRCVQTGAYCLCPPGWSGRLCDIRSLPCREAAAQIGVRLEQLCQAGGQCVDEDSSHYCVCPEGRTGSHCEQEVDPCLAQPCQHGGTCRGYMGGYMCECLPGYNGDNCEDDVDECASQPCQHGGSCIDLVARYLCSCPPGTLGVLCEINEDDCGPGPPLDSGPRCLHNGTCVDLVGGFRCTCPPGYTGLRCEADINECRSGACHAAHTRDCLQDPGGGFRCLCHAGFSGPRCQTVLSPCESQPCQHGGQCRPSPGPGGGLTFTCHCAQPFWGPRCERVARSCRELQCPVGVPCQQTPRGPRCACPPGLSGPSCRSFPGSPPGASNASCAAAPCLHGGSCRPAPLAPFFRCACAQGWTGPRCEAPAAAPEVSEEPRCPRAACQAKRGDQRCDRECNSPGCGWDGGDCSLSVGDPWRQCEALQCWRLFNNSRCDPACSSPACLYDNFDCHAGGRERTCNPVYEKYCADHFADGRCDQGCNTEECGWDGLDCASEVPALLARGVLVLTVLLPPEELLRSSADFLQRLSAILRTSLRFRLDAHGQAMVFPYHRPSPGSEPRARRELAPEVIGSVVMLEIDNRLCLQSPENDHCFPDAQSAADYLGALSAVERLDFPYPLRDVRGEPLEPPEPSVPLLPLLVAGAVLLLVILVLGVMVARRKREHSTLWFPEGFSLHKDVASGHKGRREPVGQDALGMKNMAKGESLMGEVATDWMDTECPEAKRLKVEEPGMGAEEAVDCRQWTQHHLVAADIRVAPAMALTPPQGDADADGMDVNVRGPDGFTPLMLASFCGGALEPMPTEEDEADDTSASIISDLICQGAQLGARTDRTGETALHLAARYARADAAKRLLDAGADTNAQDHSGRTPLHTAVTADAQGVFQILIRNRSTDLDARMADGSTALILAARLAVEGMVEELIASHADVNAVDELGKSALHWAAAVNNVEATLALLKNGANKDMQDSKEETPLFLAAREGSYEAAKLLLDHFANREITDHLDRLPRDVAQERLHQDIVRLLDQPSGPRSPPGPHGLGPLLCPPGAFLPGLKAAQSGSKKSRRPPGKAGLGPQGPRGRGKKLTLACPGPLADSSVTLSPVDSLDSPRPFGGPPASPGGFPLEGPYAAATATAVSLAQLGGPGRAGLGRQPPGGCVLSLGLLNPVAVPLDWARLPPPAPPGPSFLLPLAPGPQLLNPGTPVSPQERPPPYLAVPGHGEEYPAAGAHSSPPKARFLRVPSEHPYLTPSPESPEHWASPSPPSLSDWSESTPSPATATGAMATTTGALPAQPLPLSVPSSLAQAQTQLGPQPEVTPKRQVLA
Assay [10] is described as follows: probe aEGFR binding to arrayed compounds – biochemical, biotinylated probe, 635/667 nm fluorescence, primary screen (AID 1097).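 Note: probe is a biotinylated anti-EGFR antibody binding compounds printed on slides; score combines fluorescence near 667 nm and signal to noise of each spot.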 The note with it: small-molecule microarray, higher = more signal.

As to `COC(=O)[C@@]1(Cc2ccccc2)[C@H]2c3cc(C(=O)N4CCCC4)n(Cc4cccc5ccccc45)c3C[C@H]2CN1C(=O)c1ccccc1`, the composite z-score was -1.59 in [1]; 2.54 in assay [5]; 1.29 in [7]; -0.685 in assay [8]; 0.943 in [9]; 0.891 in assay [10]. The z-score was 0.506 (inactive) in assay [2], 1.56 (inactive) in [3], 1.43 (inactive) in assay [4] and -0.395 (inactive) in [6].

`C=C(C)C1C(=C)CN([C@H](CO)c2ccccc2)C1=O` (stereo not given in full): the composite z-score was 0.0584 in assay [1]; 1.62 in [5]; -0.0757 in [7]; 0.245 in [8]; 0.0316 in assay [9]; -0.18 in [10]. For the same compound, the z-score in assay [2] is -0.329 (inactive); in [3], -0.635 (inactive); in assay [4], -1.97 (inactive); in [6] it was -0.233 (inactive).

For the compound `COc1ccc(C(=O)O[C@H]2CC[C@]3(C)C4=C(CCC3C2(C)C)[C@]2(C)CC[C@H]([C@H](C)CCCC(C)C)[C@@]2(C)CC4)cc1` (stereo not given in full), the composite z-score was 0.193 in assay [1]; -0.445 in [5]; -0.0561 in assay [7]; 0.546 in assay [8]; 0.947 in assay [9]; -0.0828 in assay [10]. In addition, the z-score was -0.292 (inactive) in assay [2], -1.52 (inactive) in assay [3], -0.262 (inactive) in [4] and 1.71 (inactive) in assay [6].

Regarding `O=C1O[C@H](c2ccccc2)[C@H](c2ccccc2)N2[C@H]1[C@@H](C(=O)Nc1nc3ccccc3s1)[C@]1(C(=O)Nc3ccc(C#CCCO)cc31)[C@H]2c1ccc(OCCO)cc1`, the composite z-score in assay [1] was 1.55; in assay [5], 3.19; in [7], -0.137; in assay [8], 1.72; in [9], 1.12; in [10], -0.0368. The z-score in [2] was 0.737 (inactive); in assay [3], 0.933 (inactive); in assay [4], 2.84 (inactive); in [6], 0.0573 (inactive).

For `CCCCN1CC=CC23O[C@@H]4C=CCOC(=O)[C@@H]4[C@H]2C(=O)N(CCCCCO)[C@@H]3C1=O` (stereo not given in full), the composite z-score in assay [1] is -0.0902; in assay [5] it was 3.04; in assay [7], 0.0695; in assay [8], -0.929; in assay [9] it was -0.445; in [10], -0.268. Moreover, the z-score is -0.404 (inactive) in [2], -0.244 (inactive) in [3], -0.279 (inactive) in assay [4] and 1.34 (inactive) in assay [6].

Regarding `Cc1ccc(C(C)CC(O)C2C=CC3C(=O)N(C)C(=O)C3N2NC(=O)OC(C)(C)C)o1` (stereo not given), the composite z-score in [1] is 1.42; in assay [5], 3; in assay [7] it was 0.0682; in assay [8] it was 0.68; in assay [9] it was 1.06; in assay [10], 0.0681. Besides, the z-score is 0.309 (inactive) in assay [2], -0.63 (inactive) in assay [3], 0.101 (inactive) in assay [4] and -0.615 (inactive) in assay [6].

With `COC(=O)C(CC#Cc1ccc2c(c1)[C@]1(C(=O)N2)[C@H](C(=O)O)[C@H]2C(=O)O[C@H](c3ccccc3)[C@H](c3ccccc3)N2[C@@H]1c1ccc(O)cc1)C(=O)OC`, the composite z-score in [1] was 0.615; in [5], 2.12; in assay [7], -0.188; in [8], -0.868; in assay [9], -0.608; in assay [10], -0.0514. Also, the z-score in [2] is 1.06 (inactive); in assay [3], 0.819 (inactive); in assay [4] it was -0.567 (inactive); in assay [6] it was -0.913 (inactive).

Turning to `O=C1O[C@H](c2ccccc2)[C@H](c2ccccc2)N2[C@H]1[C@@H](C(=O)O)[C@]1(C(=O)Nc3ccc(C#CC4=CCCCC4)cc31)[C@H]2c1ccccc1OCCO`, the composite z-score was 1.53 in assay [1]; 3.1 in [5]; 0.196 in assay [7]; 1.05 in [8]; 0.941 in assay [9]; -0.313 in assay [10]. For the same compound, the z-score in assay [2] is 1.07 (inactive); in [3], 1.1 (inactive); in assay [4], -1.55 (inactive); in assay [6], -0.273 (inactive).

Take `O=C1C2C=CC(C(O)C3CCCCC3)N(Nc3ccc([N+](=O)[O-])cc3)C2C(=O)N1c1ccccc1` (stereo not given): the composite z-score in assay [1] is 1.56; in [5], 3.19; in assay [7], -0.314; in assay [8] it was -0.995; in assay [9], -0.273; in assay [10] it was -0.226. Also, the z-score in assay [2] was 0.139 (inactive); in [3] it was 0.341 (inactive); in [4] it was 3.55 (inactive); in assay [6], -1.15 (inactive).

For `COc1ccc(C(O)C2C=CC3C(=O)N(c4ccccc4)C(=O)C3N2Nc2ccccc2F)cc1OCc1ccccc1` (stereo not given), the composite z-score in assay [1] was 0.946; in assay [5], 2.94; in assay [7], 0.312; in assay [8], -0.0436; in assay [9] it was 0.386; in [10] it was 0.308. For the same compound, the z-score is -0.306 (inactive) in assay [2], 0.754 (inactive) in assay [3], 1 (inactive) in assay [4] and -0.994 (inactive) in [6].

As for `COCCCNC(=O)[C@@]1(Cc2ccccc2N=[N+]=[N-])N=C(c2ccc(OCCCO)cc2)O[C@H]1c1ccccc1N=[N+]=[N-]`, the composite z-score in assay [1] was 1.56; in assay [5], 3.27; in assay [7], 0.23; in [8], 0.0556; in assay [9], 1.1; in [10], 0.0507. The z-score in assay [2] is 0.253 (inactive); in assay [3] it was -0.143 (inactive); in assay [4] it was 2.01 (inactive); in assay [6] it was -0.27 (inactive).

In the case of `CCOC(=O)C[C@H]1[C@H](OC(=O)c2cc3ccccc3oc2=O)[C@@H](NC(=O)C2CCCCC2)c2cc(OCCCO)ccc2N1C(=O)c1ccccc1`, the composite z-score in assay [1] is 0.633; in assay [5], 1.45; in assay [7], -0.0668; in assay [8], 0.844; in assay [9], 0.615; in assay [10] it was 0.25. Also, the z-score in [2] was -0.415 (inactive); in assay [3] it was -0.894 (inactive); in assay [4], -0.0843 (inactive); in [6], 2.03 (inactive).

On to `CC(=O)N1Cc2ccccc2C[C@@]2(COC(c3ccc(OCCCO)cc3)=N2)C1=O`, for which the composite z-score in assay [1] came out at 1.55; in assay [5], 2.25; in assay [7], 0.518; in assay [8], 0.515; in [9], 1.03; in assay [10], 0.119. In addition, the z-score in [2] was -3.98 (inactive); in assay [3], -0.737 (inactive); in [4] it was -0.965 (inactive); in assay [6] it was 1.81 (inactive).

Turning to `O=C(NCc1ccccc1)[C@@]1(Cc2ccccc2)N=C(c2ccc(OCCCO)cc2)O[C@H]1c1ccccc1`, the composite z-score in [1] was 0.982; in assay [5], 3.39; in [7] it was 0.126; in assay [8] it was -0.595; in assay [9], 0.642; in assay [10], 0.0357. In addition, the z-score in assay [2] is 0.46 (inactive); in assay [3], -0.666 (inactive); in assay [4], 23.2 (active); in [6], 0.842 (inactive).
